# The entries come from a sample that favours hits as a whole.
# PKA kinase inh – inhibitors of human PKA kinase activity, primary screen, biochemical, ATP-depletion luminescence, Kemptide substrate. cAMP-dependent protein kinase catalytic subunit alpha (Homo sapiens), P17612. PKA Kemptide phosphorylation, Kinase-Glo ATP luminescence. inhibition, % at 6 µM. hit rate 0.1% among 65,000. AID 524, 2006;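 active means inhibition above the screen-wide mean inhibition plus 3 SD, cut at about 21% in these data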
# D1 allo mod – D1 CRE-luciferase signal change, two-sided – cell-based, HEK293 D1, dopamine EC30, D1 allosteric modulator project, primary screen | dopamine EC30 potentiation; actives deviate in either direction | AID 641, 2007 | B-score at 10 µM | hit rate 5.9% among 58,000;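 active means luminescence count or its row- and column-corrected plate score outside the 99.7% band of the plate's sample wells, on either side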
# DAT uptake mod – changed hDAT dopamine uptake under cocaine IC80, either direction, primary screen, cocaine antagonist project, cell-based, LLC-PK1 hDAT, [14C]-dopamine uptake, MLSMR. Sodium-dependent dopamine transporter (Homo sapiens), Q01959. B-score at 10 µM. AID 449768, 2010. LLC-PK1 hDAT cells, [14C]-dopamine uptake with cocaine IC80; actives deviate in either direction. hit rate 1.3% among 110,000;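 active means Z score or B-score, a plate-position-corrected score, falls beyond the plate's 99.7% confidence bounds, in either direction; inactive means both scores lie inside the 99.7% bounds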;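 further: scored against the spread of the other compound wells on the same plate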
# ROCK2 blocker – inhibitors of human ROCK2 kinase, primary screen, biochemical, high-throughput, luminescence; Rho-associated protein kinase 2 (Homo sapiens), O75116; purified ROCK2, Kinase-Glo ATP depletion luminescence; inhibition, % at 6 µM; hit rate 0.35% among 60,000;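 active means inhibition above the screen-wide mean inhibition plus 3 SD, cut at about 18% in these data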;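 further: plate controls were DMSO wells for no effect and Y-27632 control wells after no-enzyme background subtraction for full effect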
# JNK3 blocker – JNK3 kinase activity inhibitors, primary screen, biochemical, human, purified enzyme; Mitogen-activated protein kinase 10 (Homo sapiens), P53779; HTS; inhibition, % at 8 µM; hit rate 0.61% among 60,000; in the data active means inhibition above about 17%;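 further: 0% = DMSO and 100% = reference inhibitor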
# Target sequence (P53779 whole entry, looked up): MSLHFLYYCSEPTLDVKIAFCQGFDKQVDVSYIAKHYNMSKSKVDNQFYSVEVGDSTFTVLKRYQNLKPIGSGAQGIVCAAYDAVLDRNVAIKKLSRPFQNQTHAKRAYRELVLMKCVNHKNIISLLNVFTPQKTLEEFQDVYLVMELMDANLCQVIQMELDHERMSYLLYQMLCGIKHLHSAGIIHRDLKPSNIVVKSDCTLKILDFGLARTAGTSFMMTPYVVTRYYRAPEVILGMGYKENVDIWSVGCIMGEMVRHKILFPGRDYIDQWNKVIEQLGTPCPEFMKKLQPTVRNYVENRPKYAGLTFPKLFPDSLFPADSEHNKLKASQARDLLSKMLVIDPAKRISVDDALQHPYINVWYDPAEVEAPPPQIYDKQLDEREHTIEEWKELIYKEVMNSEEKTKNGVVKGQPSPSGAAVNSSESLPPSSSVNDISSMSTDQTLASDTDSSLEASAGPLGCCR
# D1 PAM confirm – D1 receptor positive allosteric modulators, retest, confirmation, cell-based, HEK293 D1, CRE-luciferase, duplicate | shares compounds with D1 allo mod | dopamine EC30 potentiation; stronger effect = higher value | luminescence at 10 µM | hit rate 88% among 2,200 | AID 642, 2007;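 active means luminescence in either of two replicates above the same-plate mean plus 3 SD of the low-dose dopamine control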
# D1 ag no DA – D1 receptor agonism without dopamine, confirmation, mechanism study for D1 allosteric modulator project, cell-based, HEK293 D1, CRE-luciferase, secondary assay 1; luminescence, no dopamine; stronger effect = higher value; shares compounds with D1 allo mod; hit rate 0.8% among 1,900; luminescence at 10 µM; in the data active means luminescence above about 3900
# Isoprot counter – counter-screen for D1 modulators: isoproterenol response in HEK293 cells | AID 647 | HEK293 D1 CRE-luciferase, isoproterenol EC30 counter-screen | calls only at 10 µM | shares compounds with D1 allo mod | hit rate 63% among 2,200;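 active means luminescence in either replicate above plate mean of wells with a partly effective reference agonist dose plus 3 SD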;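 further: isoproterenol raises cAMP through native beta-adrenoceptor Gs so signal bypasses D1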
# * = called active by the depositor; i = inactive; · = no result given; + = active, no number.
SMILES,PKA kinase inh,D1 allo mod,DAT uptake mod,ROCK2 blocker,JNK3 blocker,D1 PAM confirm,D1 ag no DA,Isoprot counter
FC(F)Oc1ccc(/C=N/c2c(-c3ccc(OC(F)F)cc3)nc3n2CCS3)cc1,·,·,-0.56,·,·,·,·,·
Cc1cc(Nc2ccc(C)c(Br)c2)n2nc(C)nc2n1,5,2.8*,-1,3,-2,7632,1564,i
COc1cccc(-c2nnc(NC(=O)c3ccc(S(=O)(=O)N4CC(C)OC(C)C4)cc3)o2)c1 (configuration not stated),6,2.8*,·,1,2,5492,1692,i
C/C=C/Cn1c(SCc2ccc(Cl)cc2)nc2c1c(=O)[nH]c(=O)n2C,6,7.3*,-0.12,3,-4,13964*,1680,+
CCN(Cc1cc2ccccc2[nH]c1=O)C(=O)C(C)C,0,0.21,-0.017,-2,-6,·,·,·
COc1ccc(-c2nn(C)c(=O)c3ccccc23)cc1CNS(C)(=O)=O,10,1.7,-1.1,10,6,·,·,·
COc1ccc(-c2csc(NC(CO)c3nc4ccccc4n3CCOCCO)n2)cc1 (configuration not stated),·,·,1.9,·,·,·,·,·
Brc1ccc(-c2nnc3ccc(N4CCN(c5ccccc5)CC4)nn23)cc1,-9,0.25,-0.057,-3,2,·,·,·
CCC1S/C(=C(\C#N)C(N)=O)N(c2ccc(F)cc2)C1=O (configuration not stated),13,5*,-1.1,1,31*,9908*,·,+
CCCCn1c(NCCC)nc2c1c(=O)[nH]c(=O)n2C,-6,5.9*,0.046,-3,-3,9640*,1280,i
CCOc1ccc(CCNS(=O)(=O)c2cnc[nH]2)cc1OCC,-2,25*,-0.58,0,5,24048*,·,+
C=CCn1c(SCC(=O)OCc2ccccc2)nc2c1c(=O)n(C)c(=O)n2C,-3,-0.54,-0.031,-3,5,·,·,·
CCC(=O)Nc1sc2c(c1C#N)CC(C)(C)NC2(C)C,-1,6.4*,0.0033,·,·,7612,1848,i
c1ccc(Oc2nc(NCc3ccco3)nc(NCc3ccco3)n2)cc1,-5,5.2*,-1.7,-7,0,11736*,1696,+
COc1ccc(N=Cc2c(O)[nH]c3ccccc23)cc1,·,·,0.49,·,·,·,·,·
CCc1c(C)c2c(C)nn(-c3ccccc3)c2[nH]c1=O,7,3.2*,-0.12,4,1,7084*,1748,+
CCCC(=O)Nc1c(C)nn(C(=O)CCC)c1C,8,0.37,-0.37,6,1,·,·,·
COc1ccc(/C=N/n2c(N)nc3ccccc32)cc1OC,16,9.5*,0.089,12,48*,21348*,1544,+
COc1cc(-c2nnc(COc3ccc4cc(Br)ccc4c3)o2)cc(OC)c1OC,8,-0.62,1.7,5,6,·,·,·
CCOC(=O)c1ccc2c(c1)nc(SCc1cn3ccsc3n1)n2CC,12,13*,1,5,8,23916*,1828,+
Nc1nc(SCC(=O)C23CC4CC(CC(C4)C2)C3)n[nH]1,4,5.3*,-0.088,4,2,8548*,·,i
CCCc1cc(=O)[nH]c(NCc2ccc(Cl)cc2)n1,0,2.8*,0.59,-4,4,8064*,1432,i
COC(=O)c1cc(=O)n(Cc2ccco2)c(=Nc2ccc(F)c(Cl)c2)s1,-8,7.4*,-0.73,0,1,8744*,1432,i
CCOC(=O)c1cnn2c(C)cc(-c3ccccc3)nc12,0,-0.032,-1.2,-3,1,·,·,·
O=C(Nc1ccccc1Cl)N1CCN(c2ccc3nnc(-c4ccc(F)cc4)n3n2)CC1,-2,1.1,·,9,-1,·,·,·
SMILES,PKA kinase inh,D1 allo mod,DAT uptake mod,ROCK2 blocker,JNK3 blocker,D1 PAM confirm,D1 ag no DA,Isoprot counter
CCc1cccc2c(C#N)cn(CCOc3ccccc3OC)c12,-1,-0.79,-0.74,0,-2,·,·,·
CCCCCc1nnc(NC(=O)C(=O)OCC)s1,·,·,0.042,·,·,·,·,·
N=c1sc2ccccc2n1-c1ccccc1,-2,21*,0.31,·,·,9268*,1508,+
CC(=O)Nc1cccc(Oc2cc(C#N)c(C#N)cc2N2CCCCCC2)c1,-6,9.1*,0.035,-2,-3,11784*,·,+
Cc1ccc(C(=O)NNC(=O)CSc2nnc3c(n2)[nH]c2ccc(F)cc23)cc1,·,·,-0.028,·,·,·,·,·
Brc1ccccc1Cn1c(-c2cncs2)nc2ccccc21,5,10*,-0.19,-3,-2,19056*,1708,+
CCC(C)Sc1nc2c([nH]c3ccccc32)c(=O)n1C (configuration not stated),7,5.5*,-0.53,4,1,14100*,1792,i
Nc1nc2n(n1)C(c1cccc(Br)c1)CC(c1ccccc1)N2 (configuration not stated),0,37*,1.1,4,-2,18056*,1512,+
Cc1cc(C(=O)N/N=C/c2cccc(OC(=O)c3ccco3)c2)n[nH]1,·,·,-0.22,·,·,·,·,·
CCn1c2ccccc2c2cc(CN3CCN(C(=O)c4ccco4)CC3)ccc21,9,-0.47,1.2,7,3,·,·,·
Cn1c(CNC(=O)Cc2ccc3c(c2)OCO3)nnc1SCc1ccccc1,13,-0.18,0.65,5,-1,·,·,·
CCCCn1c(CNC(=O)C(C)(C)C)nc2ccccc21,7,0.7,0.21,1,2,·,·,·

# High-throughput results: PubChem BioAssay, several laboratories
